In PubChem BioAssay (NCI):
Compounds without any hit were thinned out: in the full panel of roughly 83,000, 20% have a hit.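 For each line, cells grew in 96-well plates with the test compound present at a single concentration for 48 hours.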 Unmarked numbers belong to inactive results. Active and inactive are the calls of the source. How the source made its calls: active means growth percent below 10; inactive means the rest.

How the values were obtained:
Assay in all cases: NCI-60 one-dose screen, 48 h (100 = growth as untreated, 0 = no growth, -100 = all killed)
Conditions in all cases: 10 µM unless noted
NCI-H23 lung = test system: NCI-H23 lung
NCI-H226 lung = test system: NCI-H226 lung
NCI-H322M lung = test system: NCI-H322M lung
HOP-62 NSCLC = test system: HOP-62 NSCLC
NCI-H460 lung = test system: NCI-H460 lung
HOP-92 NSCLC = test system: HOP-92 NSCLC
NCI-H522 lung = test system: NCI-H522 lung
A549/ATCC NSCLC = test system: A549/ATCC NSCLC
786-0 renal = test system: 786-0 renal
COLO 205 colon = test system: COLO 205 colon
DU-145 prostate = test system: DU-145 prostate
K-562 leukemia = test system: K-562 leukemia
MALME-3M melanoma = test system: MALME-3M melanoma
MDA-MB-231 breast = test system: MDA-MB-231 breast
RXF 393 renal = test system: RXF 393 renal
SF-268 CNS = test system: SF-268 CNS
SF-295 CNS = test system: SF-295 CNS
SF-539 CNS = test system: SF-539 CNS
UACC-257 melanoma = test system: UACC-257 melanoma
M14 melanoma = test system: M14 melanoma

Compound | growth (NCI-H23 lung) | growth (NCI-H226 lung) | growth (NCI-H322M lung) | growth (HOP-62 NSCLC) | growth (NCI-H460 lung) | growth (HOP-92 NSCLC) | growth (NCI-H522 lung) | growth (A549/ATCC NSCLC) | growth (786-0 renal) | growth (COLO 205 colon) | growth (DU-145 prostate) | growth (K-562 leukemia) | growth (MALME-3M melanoma) | growth (MDA-MB-231 breast) | growth (RXF 393 renal) | growth (SF-268 CNS) | growth (SF-295 CNS) | growth (SF-539 CNS) | growth (UACC-257 melanoma) | growth (M14 melanoma)
O=C(N/N=C/c1ccc(N(CCCl)CCCl)cc1)c1cccc2ccccc12 | 85.7% | 74.3% | 102% | 59.5% | 47% | 55.5% | 47.9% | 58.4% | 74.2% | 86.3% | 85.3% | 38.9% | 84.8% | 86.9% | 93.3% | 77.4% | 78.7% | 78.6% | 79.1% | 51.7%
O=C(CC1(O)C(=O)Nc2ccccc21)c1ccc(C(=O)NCC2CCC3(CC2)OOC2(CCCCC2)OO3)cc1 (centres undefined) | 50.4% | 63.6% | 88.9% | 63.8% | 77.1% | -53.6% (active) | 54.9% | 57.9% | -34% (active) | 80% | 76.3% | 39.6% | 56.1% | 67% | 98.1% | 82% | 76.2% | 81% | 67.1% | 85.7%
COc1ccc(C2=N[C@@H](Cc3ccccc3)C(=O)Nc3ccsc32)cc1 | 53.7% | 76.3% | 89.8% | 66% | 51.7% | 61.4% | -13.4% (active) | 43.2% | 66.6% | 35.6% | 71.3% | 16.2% | 48.6% | 55.9% | 34.3% | 55.1% | 37% | 44.9% | 44% | 20.7%
COC(=O)[C@H](C[C@H](Cc1ccccc1)NC(=O)c1csc([C@@H](C[C@H](C(C)C)N(C)C(=O)[C@@H](NC(=O)[C@H]2CCCCN2C)C(C)C)OC(C)=O)n1)NC(=O)OCc1ccccc1 | 30.2% [8.5 µM] | -42.6% [8.5 µM] (active) | 44.7% [8.5 µM] | 18.6% [8.5 µM] | 5.67% [8.5 µM] (active) | 28.2% [8.5 µM] | -30.4% [8.5 µM] (active) | 18.8% [8.5 µM] | 15.2% [8.5 µM] | -53.3% [8.5 µM] (active) | -18.2% [8.5 µM] (active) | 5.76% [8.5 µM] (active) | -53.7% [8.5 µM] (active) | 5.23% [8.5 µM] (active) | 20.4% [8.5 µM] | 13.1% [8.5 µM] | 8.4% [8.5 µM] (active) | -21.7% [8.5 µM] (active) | 13.9% [8.5 µM] | -48.4% [8.5 µM] (active)
CC12CCC=CC1CCC1C2CCC2(C)C(c3ccc(=O)oc3)CCC12O (centres undefined) | -64% (active) | -92.3% (active) | -22.5% (active) | -71.9% (active) | -69.3% (active) | -10.7% (active) | -27.9% (active) | -52.1% (active) | -51.1% (active) | -50.9% (active) | -97.4% (active) | 0.925% (active) | -48.4% (active) | -5.15% (active) | -47.2% (active) | -62.8% (active) | -60% (active) | -90.3% (active) | -70.3% (active) | -30.3% (active)
Brc1ccc2c(c1)c(-c1nc(-c3c[nH]c4ncccc34)cs1)cn2CCN1CCCCC1 | 89% | 80% | 65.6% | 88.7% | 67.4% | 37.1% | 68.8% | 67.5% | 53% | 37.7% | 82.6% | -15.7% (active) | 100% | 62.1% | 60.4% | 75.9% | 91.5% | 87.3% | 96.7% | 15.8%
CC1=C(CN)C2=C(C)C3(CC3)[C@@](C)(O)C(=O)C2=C1 | 68.2% | 91.8% | 91.6% | 88.2% | 66.1% | 115% | 87.9% | 93.5% | 99% | 85.1% | 48.5% | 111% | 96.2% | 95.2% | 91.6% | 72.1% | 78.9% | 94.8% | 87.2% | 96.1%
NC(=O)C(Br)c1ccccc1 (centres undefined) | 89.9% | 88.7% | 99.6% | 103% | 108% | 99.6% | 53.5% | 91.8% | 107% | 103% | 103% | 84.3% | 74.9% | 87.8% | 104% | 79.6% | 97% | 109% | 83.3% | 73.3%
CC[C@H](C)[C@H](NC(=O)C12CC(NC(C)=O)(C1)C2)C(=O)N(C)[C@H](C[C@@H](OC(C)=O)c1nc(C(=O)N[C@@H](Cc2ccccc2)C[C@H](C)C(=O)OC)cs1)C(C)C | 30.9% | 19.9% | 51.3% | 20.3% | 3.12% (active) | 19.9% | 1.64% (active) | 22.6% | 16% | -31.5% (active) | 0.412% (active) | 11.5% | 51.8% | 28.5% | 43.9% | 27.2% | 18.7% | 1.61% (active) | 49.6% | 2.48% (active)
NC(N)=N/N=C\c1c[nH]c2ccc(Br)cc12 | 86.3% | 69.2% | 87.9% | 83.5% | 102% | 37.9% | 81% | 92.5% | 78.6% | 84.5% | 96.2% | 74.6% | 76.8% | 101% | 99% | 64.6% | 79.9% | 84% | 69.3% | 94.1%
COC(=O)[C@H](Cc1c[nH]c2ccccc12)NC(=O)[C@@H](OC)[C@@H]1Cc2cc3cc(OC4CC(OC5CC(O)C(O)C(C)O5)C(O)C(C)O4)c(C)c(O)c3c(O)c2C(=O)[C@H]1OC1CC(OC2CC(OC3CC(C)(O)C(O)C(C)O3)C(O)C(C)O2)C(O)C(C)O1 (some centres undefined) | -20.3% (active) | -38.6% (active) | 6.45% (active) | 9.74% (active) | 6.58% (active) | -13.9% (active) | -28.2% (active) | 12.7% | 1.54% (active) | -39.5% (active) | 12.5% | 4.37% (active) | -47% (active) | -14% (active) | -85.9% (active) | -10.1% (active) | -6.35% (active) | -35.3% (active) | -5% (active) | -60.2% (active)
COc1cc2c(cc1OCCCCCn1c(-c3ccco3)nc3ccccc31)N=C[C@@H]1CCCN1C2=O | -50% (active) | -14.9% (active) | -13% (active) | 6.15% (active) | 4.72% (active) | -5.94% (active) | -23.9% (active) | 9.67% (active) | 11.5% | 4.57% (active) | 29.3% | 5.85% (active) | -47.8% (active) | 9.17% (active) | -40.4% (active) | 8.92% (active) | 9.61% (active) | 1.5% (active) |  | -23% (active)
COc1ccc(C(O)(C(=O)O)c2ccc(OC)cc2)cc1 | 89.8% | 116% | 102% | 91% | 97.2% | 95.1% | 62% | 71.6% | 94.8% | 102% | 104% | 87.8% | 105% | 85.7% | 109% | 95.3% | 87.1% | 86.8% | 90.6% | 86.2%
COC(=O)[C@@H](C)C[C@H](Cc1ccccc1)NC(=O)c1csc([C@@H](C[C@H](C(C)C)N(C)C(=O)[C@H](C)NC(=O)[C@H]2CCCN2C)OC(C)=O)n1 | 60.8% | 68.2% | 63.7% | 63.6% | 30.9% | 37.6% | -10.7% (active) | 83% | 45% | 22.8% | 51.6% | 11.5% | 56.2% | 63.6% | 21.8% | 53.9% | 31.1% | 39.9% | 36.4% | 37.5%
c1ccc(CSC(c2ccccc2)c2ccccc2)cc1 | 101% | 111% | 119% | 116% | 105% | 76.2% | 97.6% | 103% | 91.3% | 101% | 121% | 105% | 110% | 119% | 119% | 112% | 114% | 105% | 105% | 99.1%
